This is a sample that favours compounds with a hit; in the whole collection about 4.1% have one here.
beta cell repl = induces beta-cell replication in MIN6 cells | MIN6 cells proliferation, ATPlite luminescence, 48 h; cells starved in 0.2% serum; 100% = growth in 10% serum | proliferation, % at 10 µM | hit rate 0.29% among 330,000 | AID 2380;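 active = compounds whose signal lies at least 3.5 SD above the mean of all wells on their plate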
MPTP block = blocks calcium-induced mitochondrial swelling | isolated mouse mitochondria, Ca2+ swelling absorbance, 30 min | hit rate 1.4% among 360,000 | inhibition, % at 10 µM | AID 602449;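 active = inhibition of 50% or more, scaled per plate between neutral and stimulator controls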
p-CIP stab down = lowers stability of the mouse p/CIP coactivator protein; Q05BA5; F442A p/CIP-EGFP cells, EGFP fluorescence, 16 h; decrease of EGFP signal, % at 10 µM; hit rate 0.01% among 290,000; AID 1984;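 active = EGFP signal decrease of at least 30% at 10 µM or well 3 SD below plate mean, unless failing retest; inactive = the rest, including hits failing retest or dose response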
FAS-TE inh = inhibitors of human fatty acid synthase thioesterase domain | P49327 | recombinant FAS-TE, OMFH fluorogenic substrate, fluorescence endpoint | inhibition, % at 15 µM | hit rate 0.67% among 360,000;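 active = compounds whose normalised, plate-corrected inhibition of enzyme fluorescence in the single-dose primary screen is 50% or more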
GRIN3A LBD mod = modulates the human NR3A ligand-binding domain; Tm shift relative to glycine control, % at 25 µM; hit rate 2.5% among 340,000; NR3A LBD differential scanning fluorimetry, Tm shift; 0% = protein alone, 100% = glycine-bound protein;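 active = melting temperature shift of at least 10% of the positive control shift, at one fixed dose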
Rh123 counter = Rhodamine 123 counter-screen of mitochondrial pore hits | shares compounds with MPTP block | isolated mitochondria, membrane potential, Rhodamine 123 fluorescence | inhibition, % at 10 µM | hit rate 78% among 5,000; in the data active = inhibition above about 22%
MPTP swell DR = dose response confirmation of mitochondrial permeability transition pore inhibitors; shares compounds with MPTP block; isolated mitochondria swelling, absorbance; IC50, µM; hit rate 58% among 780; in the data active = IC50 below about 20 µM
MPTP counter DR = active in counter-screen for permeability transition pore inhibitors; shares compounds with MPTP block; isolated mitochondria counterscreen, fluorescence read-out; IC50, µM; hit rate 49% among 780; in the data active = IC50 below about 80 µM
Numbers stand for hits; . = inactive; / = no result given; ! = not confirmed by another sample.

SMILES	beta cell repl	MPTP block	p-CIP stab down	FAS-TE inh	GRIN3A LBD mod	Rh123 counter	others
Cn1c(=NC(=O)c2ccccc2[N+](=O)[O-])sc2cc(S(C)(=O)=O)ccc21	.	.	.	.	.	/
COc1cc(OC)nc(Nc2nc(C(N)Cc3ccc(C(F)(F)F)cc3)cs2)n1 (stereo not given)	/	.	/	.	/	/
Cc1cc(Cn2nc(-c3ccccc3)cc2C(=O)NCc2cccc(Br)c2)on1	.	.	/	.	.	/
Cc1nc2c(OCc3cccc(Cl)c3)cccn2c1N(C)Cc1cccs1	/	71.1	/	.	/	86.5
Cc1nc2ccccc2n1CC(=O)NCc1ccccc1	.	70	.	.	.	.	MPTP swell DR=.;MPTP counter DR=31
O=C(CSc1nc(-c2ccc(Cl)cc2)cs1)Nc1cccc([N+](=O)[O-])c1	.	84	.	.	27	80
COc1cccc(C2CC(c3c(-c4ccccc4)c4cc(Cl)ccc4[nH]c3=O)=NN2S(C)(=O)=O)c1OC (stereo not given)	.	.	.	.	.	/
CCN(CC)S(=O)(=O)c1ccc(N2CCOCC2)c(NC(=O)c2cccc3c(=O)c(C)c(-c4ccccc4)oc23)c1	.	.	/	.	.	/
COc1ccc(/C=N/NC(=S)Nc2ccccc2)cc1COc1ccc(F)cc1	.	.	.	.	.	/
CCc1ccc(-c2nc(CSCC(=O)N3CCN(c4ccccn4)CC3)c(C)o2)cc1	.	80	.	.	.	58
O=C(Nc1cccc(Cl)c1)Nc1nnc(CC2=CCCCC2)s1	.	89	.	.	29	44
Cc1ccc(S(=O)(=O)C(C#N)c2nc3ccccc3nc2N2CCC(C)CC2)cc1 (stereo not given)	/	.	.	.	.	/
O=C(CSCc1ccc(Cl)cc1)Nc1cc([N+](=O)[O-])ccc1O	.	99	.	.	.	88
COc1ccc(-c2cc3ccccc3n2CC(O)CN2CCCCC2)cc1 (stereo not given)	.	.	.	.	.	/
Cc1ccc([C@H]2C[C@@H](O)[C@H](n3cc(C4CC4)nn3)CN2CC2CCCCC2)cc1	/	.	/	.	/	/
CCN(CC)S(=O)(=O)c1cc(C)ccc1NC(=S)Nc1cccnc1	.	53	.	.	.	88
Cc1[nH]c2ccccc2c1/C=N/NC(=O)c1cccc([N+](=O)[O-])c1	.	.	.	.	.	/
COc1ccc2sc(N(CCCN(C)C)C(=O)c3ccc(S(=O)(=O)N(C)Cc4ccccc4)cc3)nc2c1	.	78	/	.	.	.	MPTP swell DR=8.1
COc1ccc(C(C)C)cc1-c1cncc(NC(C)=O)n1	/	.	/	.	/	/
O=C(O)c1ccc(S(=O)(=O)NCC2CCCCC2)cc1	.	.	.	.	.	/
Cc1ccc(-c2csc(NC(=O)CSc3nc(C)cs3)n2)cc1	.	70	.	.	.	56
CC(C)S(=O)(=O)c1csc(NC(=O)Nc2cccc([N+](=O)[O-])c2)c1Cl	.	83.6	.	.	29.4	69.3
Cc1ccc(N2C(=O)[C@@H]3[C@H](C2=O)[C@H]2C=C(C(=O)c4ccccc4)C=CN2[C@@H]3C(=O)c2ccc(Cl)cc2)cc1	.	.	.	.	.	/
COc1ccc(Cl)cc1C(=O)Nc1ccc(CN2CCCCC2)cc1	.	57	.	.	.	.	MPTP swell DR=7.1;MPTP counter DR=.
Cc1cc(Cn2nc(-c3ccccc3)cc2C(=O)NCc2cccc(C(F)(F)F)c2)on1	.	63	/	.	.	98
SMILES	beta cell repl	MPTP block	p-CIP stab down	FAS-TE inh	GRIN3A LBD mod	Rh123 counter	others
CCOC(=O)C1(CCOC)CCN(Cc2ccncc2)CC1	.	.	.	.	.	/
CCOCCCNC(=O)c1ccccc1SC	.	.	.	.	.	/
Cc1ccc2sc(N(CCCN(C)C)C(=O)c3ccc(S(=O)(=O)N(C)Cc4ccccc4)cc3)nc2c1C	.	71	/	.	.	.
NC(N)=N/N=C/c1cccc([N+](=O)[O-])c1O	.	.	.	.	.	/
CC(Cc1cccs1)NC(=S)Nc1ccc(F)cc1 (stereo not given)	.	50	.	.	.	73
O=S(=O)(Nc1ccc(Cl)cc1NS(=O)(=O)c1ccccc1)c1ccccc1	/	89	/	.	.	65
Cc1ccc(CNc2ncnc3c2cnn3C2CCCCO2)cc1 (stereo not given)	/	.	/	.	.	/
Cc1ccc(S(=O)(=O)CCC(=O)OCC(=O)NCCc2ccc(F)cc2)cc1	.	.	/	.	.	/
CCOC(=O)N1CCN(S(=O)(=O)c2ccc(C(=O)N(CCCN(C)C)c3nc4c(F)cc(F)cc4s3)cc2)CC1	.	51.2	/	.	.	.	MPTP swell DR=18.9;MPTP counter DR=.
COc1cc(OC)cc(C(=O)NC(=S)NNC(=O)[C@H]2C[C@@H]2c2ccccc2)c1	.	82.5	.	.	.	.
Cc1ccccc1COc1ccc(/C=C(\C#N)C(N)=O)cc1	.	.	.	.	.	/
CCCCCc1cc(O)c2c(C)cc(=O)oc2c1	.	86	.	.	.	79
CC(=O)c1ccc(N2CCN(S(=O)(=O)c3ccc4c(c3)CC(C)N4C(=O)C3CC3)CC2)cc1 (stereo not given)	.	96.9	.	.	.	107.9
COc1cccc2sc(N(CCCN(C)C)C(=O)c3ccc(S(=O)(=O)N4CCc5ccccc5C4)cc3)nc12	.	.	.	.	.	/
Cc1ccc(Cl)cc1N1CCN(C(=O)c2cc3c(=O)[nH]c4ccccc4c3n2C)CC1	.	56.6	.	.	.	.	MPTP swell DR=.;MPTP counter DR=.
CC1=C(C(=O)N2CCCCCC2)CC(CC(=O)NC2CCCC2)C(=O)N1Cc1ccc(F)cc1 (stereo not given)	/	.	/	.	/	/
COc1ccc(NC(=O)Nc2ccccc2F)cc1	.	.	.	.	.	/
COc1ccc(CNC(=O)c2cc3c(C)nc4ccccc4c3o2)c(OC)c1	.	73	.	.	.	96
Cc1sc2ncnc(NCC(O)c3ccccc3)c2c1C (stereo not given)	.	69	.	.	.	58
N#Cc1ccc(-n2c(-c3ccccc3)nnc2-c2ccccc2)cc1C#N	.	.	.	.	.	/
Oc1cccc(C(O)CNCc2ccc(-c3ccccc3)cc2)c1 (stereo not given)	.	92	.	.	.	.	MPTP swell DR=4.2;MPTP counter DR=51

Screening data as filed in PubChem.
